High-throughput results deposited in PubChem by National Center for Advancing Translational Sciences (NCATS).
PLK1 PBD block: qHTS for Inhibitors of PLK1-PDB (polo-like kinase 1 - polo-box domain): Primary Screen | Plk1 PBD binding of FITC phosphopeptide, fluorescence polarization | AID 720504, 2013 | Potency, µM, for the others: max response, negative = inhibition, actives largely listed as inhibitors | Serine/threonine-protein kinase PLK1 (Homo sapiens), P53350 | 360,000 compounds, 2.8% hits; also: series mostly up to about 57 µM; % is scaled to controls: 0 for no effect and ±100 for the full control effect; nearly all actives have a fitted effect of over 65% in size
VDR inhibitor: Inhibitors of the vitamin D receptor (VDR): qHTS; Vitamin D3 receptor (Homo sapiens), P11473; VDR-SRC2-3 peptide fluorescence polarization, 2 h; Potency, µM, inactives show max response, negative = inhibition, most hits filed as inhibitors; 400,000 compounds, 0.93% hits; also: % is scaled to controls: 0 for no effect and ±100 for the full control effect
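VDR–SRC2-3 interaction, FP format. Cmpds 23 nl via pintool, brief spin, 2 h ambient incubation.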
PKM2 act: qHTS Assay for Activators of Human Muscle isoform 2 Pyruvate Kinase. Pyruvate kinase PKM (Homo sapiens), P14618. purified PKM2, Kinase-Glo ATP luminescence, activation; response scale: 0% is enzyme alone, no compound. Potency, µM (highest dose often 57.5 µM), without a hit: top-dose activation, most hits filed as activators. 260,000 compounds, 0.34% hits; also: % is scaled to controls: 0 for no effect and ±100 for the full control effect; nearly all actives have a fitted effect of over 55% in size
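Purified hPK-M2 (>95% pure) converted ADP (0.1 mM final) to ATP with 0.5 mM PEP in 50 mM imidazole pH7.2, KCl, MgCl2, Tween 20, BSA; 1 h at room temperature. ATP detected by Kinase-Glo luminescence.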
Mito fusion yeast: qHTS Assay for Small Molecule Inhibitors of Mitochondrial Division or Activators of Mitochondrial Fusion; S. cerevisiae fusion-defective mutant growth rescue, CellTiterGlo 48 h; Potency, µM (highest dose often 46.1 µM), inactives show at the top dose growth rescue (activation), actives largely listed as activators; 320,000 compounds, 0.23% hits; also: % of control where 0% means no effect; nearly all actives have a fitted effect of over 45% in size
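Growth-rescue viability read-out: after 48 h at the non-permissive 37C in glycerol/ethanol YPEG, yeast mitochondrial fusion mutants are measured by CellTiterGlo luminescence; compounds (23 nl pinned per well) restoring growth score as division inhibitors or fusion activators.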
KAT2A inh: qHTS Assay for Inhibitors of GCN5L2; Histone acetyltransferase KAT2A (Homo sapiens), Q92830; GCN5L2 HAT assay, ThioGlo1 CoA-SH fluorescence; Potency, µM (top dose mostly 58.9 µM), for inactives: at the top dose activity change, negative = inhibition, hits mostly inhibitors; 390,000 compounds, 0.21% hits; AID 504327, 2011; also: % is scaled to controls: 0 for no effect and ±100 for the full control effect
Target sequence (Q92830 whole entry, looked up): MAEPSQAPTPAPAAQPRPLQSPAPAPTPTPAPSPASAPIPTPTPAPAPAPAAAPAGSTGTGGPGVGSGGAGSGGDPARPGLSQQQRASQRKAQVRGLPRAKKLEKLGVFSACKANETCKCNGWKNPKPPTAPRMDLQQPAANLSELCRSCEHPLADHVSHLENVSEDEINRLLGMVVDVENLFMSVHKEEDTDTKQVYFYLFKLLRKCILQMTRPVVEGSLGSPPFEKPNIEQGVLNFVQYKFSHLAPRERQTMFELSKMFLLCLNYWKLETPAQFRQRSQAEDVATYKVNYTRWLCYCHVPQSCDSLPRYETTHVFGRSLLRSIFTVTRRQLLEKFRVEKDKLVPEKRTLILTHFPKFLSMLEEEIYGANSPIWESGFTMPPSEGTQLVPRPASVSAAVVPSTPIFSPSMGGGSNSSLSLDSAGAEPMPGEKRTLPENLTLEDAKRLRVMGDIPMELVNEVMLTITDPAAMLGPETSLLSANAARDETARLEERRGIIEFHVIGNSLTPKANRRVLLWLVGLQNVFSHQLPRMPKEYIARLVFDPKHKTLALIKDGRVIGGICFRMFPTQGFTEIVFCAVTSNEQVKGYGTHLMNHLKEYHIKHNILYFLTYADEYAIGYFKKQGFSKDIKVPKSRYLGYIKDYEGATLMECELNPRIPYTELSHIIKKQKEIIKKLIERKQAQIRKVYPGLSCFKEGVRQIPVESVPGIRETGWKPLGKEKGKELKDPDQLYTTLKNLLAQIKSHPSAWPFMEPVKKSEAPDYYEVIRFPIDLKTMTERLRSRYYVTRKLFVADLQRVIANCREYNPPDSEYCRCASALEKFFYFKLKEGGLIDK
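GCN5L2 (20nM final) in 50mM HEPES, 0.1mM EDTA pH 7.5, 0.01% Tween-20 was preincubated 15 min at room temperature with compound, then given ThioGlo1 (50uM), H3(1-25) peptide (75uM) and acetyl-CoA (70uM); CoA-thiol fluorescence (Ex340/Em540) was read at 0 and 20 min.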
GLS inhibitor: qHTS for Inhibitors of Glutaminase (GLS) | GLS enzymatic activity, qHTS titration | Potency, µM (doses to about 45.5 µM), without a hit: at the highest dose activity change, negative = inhibition, usual class: inhibitors | 410,000 compounds, 0.21% hits | AID 624170, 2012; also: % is scaled to controls: 0 for no effect and ±100 for the full control effect
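Glutamate formation by hKGA was monitored fluorometrically using coupled glutamate oxidase, HRP and Amplex Red. Substrate was added as 1 mM L-glutamine solution; incubation was 30 min at RT after an initial read.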
An asterisk follows results filed as active; u = inconclusive; x = no result given; [ ] = dose if it differs, or a comment. Most compounds without a hit are left out; they make up all but 3.4% or so of the library. Calls follow the shape of the dose curve; as a rule, active = well fitted curve in the direction sought with a large enough effect; inconclusive = small, poorly fitted or top-dose-only effect, or another doubt; inactive = no such curve, though single readings can be large; an effect the other way counts as inactive or inconclusive. Potency is read from the fitted curve at half-maximal effect.

SMILES	PLK1 PBD block	VDR inhibitor	PKM2 act	Mito fusion yeast	KAT2A inh	GLS inhibitor
C=CCN(c1ccc(C(=O)N2CCN(c3ccc(F)cc3)CC2)cc1)S(C)(=O)=O	-6.9%	19.0%	-0.7%	-4.3%	-22.2%	16.0%
Cc1nc(N)sc1-c1csc(Nc2ccccc2)n1	26.7µM*	u	-7.7%	-1.0%	-2.3%	19.3%
O=C(Nc1ccc(F)cc1)C(c1ccnc2ccccc12)N1CCN(C(=O)c2ccco2)CC1 (stereo not drawn)	-14.3%	x	x	x	x	x
O=C(O)C1=CC[C@@H](c2ccc(Cl)cc2)N(S(=O)(=O)c2ccc(Cl)cc2)[C@H]1c1ccccc1	u	-28.1%	x	3.1%	u	25.7%
Cc1cc(C)nc(SCC(=O)N(C)CC(=O)Nc2c(Cl)cccc2Cl)n1	-2.1%	-11.5%	x	0.5%	-1.5%	-16.9%
O=S(=O)(Cc1ccccc1)c1nnnn1-c1ccccc1	x	35.5µM*	x	x	x	x
Cc1ccc(NC2=C/C(=N/S(=O)(=O)c3cccs3)c3ccccc3C2=O)cc1C	-3.8%	-22.1%	-11.0%	-0.2%	0.5%	16.5%
COc1ccc(S(=O)(=O)N(C(=O)c2ccncc2)c2ccc3oc(C)c(C(C)=O)c3c2)cc1	x	13.3%	x	x	-2.5%	4.3%
O=C(Nc1cccnc1)c1ccc2nc(-c3ccccc3)c(-c3ccccc3)nc2c1	-14.2%	3.4%	0.7%	-0.2%	-10.7%	-0.1%
CCCN(c1ccccc1F)S(=O)(=O)c1cc(-c2cc(C)no2)ccc1OC	-6.3%	1.1%	x	-5.6%	-20.8%	14.7%
O=c1c(-c2cc(-c3ccccc3)nc3c2COc2ccc(Cl)cc2-3)coc2ccc(F)cc12	x	4.7%	x	x	-0.5%	3.2%
Cc1ccc(OCc2cc(C(=O)N(C)Cc3cnc4ccccn34)no2)cc1C	21.2µM*	u	x	-7.1%	-3.0%	-25.3%
CC(=O)c1cccc(NC(=O)Cn2c(=O)c(CNc3ccc(C)cc3)cc3cc4c(cc32)OCCO4)c1	x	1.2%	x	x	-12.0%	10µM*
CCCC(C)c1nnc(NC(=O)CN2C(=O)c3ccccc3C2=O)s1 (stereo not drawn)	26.7µM*	-16.0%	1.5%	-3.6%	25.2%	-14.5%
Cc1[nH]c(=S)sc1Cc1ccc(Cl)c(Cl)c1	x	x	8.1%	9.9%	-14.6%	x
CCn1cc(/C=C(\NC(=O)c2cc(OC)c(OC)c(OC)c2)C(=O)NCCCn2ccnc2)c2ccccc21	x	3.9%	x	x	-12.1%	-0.9%
CCCC(O)(CCN1CCCCC1)c1ccc(OCC)cc1 (stereo not drawn)	-28.1%	-24.7%	-2.3%	0.5%	0.6%	-3.4%
Cc1ccccc1NC1=C/C(=N\S(=O)(=O)c2cccs2)c2ccccc2C1=O	18.9µM*	-3.5%	1.9%	1.8%	-2.4%	-1.2%
CCC(=O)N[C@@H]1CC(C(C)(C)NC(=O)CC)CC=C1C (stereo partly drawn)	29.9µM*	u	6.4%	-2.0%	0.5%	10.3%
CCOC(=O)CC1(NC(=O)C2CCC(=O)N(CCc3ccc(OC)cc3)C2)CCCCC1 (stereo not drawn)	1.1%	7.7%	x	18.5%	-1.4%	-1.2%
Cc1ccc(S(=O)(=O)Nc2ccc3ccccc3c2[N+](=O)[O-])cc1	29.9µM*	-15.8%	x	x	x	2.1%
Cn1c(=O)n(Cc2ccccc2)c(=O)c2c1nc1n2CCCN1Cc1ccccc1	-6.6%	5.8%	6.0%	-9.2%	-4.2%	-7.7%
Nc1nc(SCC(=O)N2CCCC2)[nH]c(=O)c1-c1ccccc1	6.7µM*	0.2%	-7.2%	0.7%	-19.9%	-3.5%
COc1ccc(NC(=O)C(c2cc3ccccc3o2)n2c(=O)c(-c3cc4ccccc4[nH]3)nc3ccccc32)cc1 (stereo not drawn)	-4.6%	x	x	x	x	x
Cc1cc(-n2c(C)cc(C(=O)CN3C(=O)C(=O)N(C)C3=O)c2C)no1	-10.7%	1.7%	x	x	-0.6%	0.1%
SMILES	PLK1 PBD block	VDR inhibitor	PKM2 act	Mito fusion yeast	KAT2A inh	GLS inhibitor
O=C1C(Cl)=C(NCCc2ccccc2)C(=O)c2ccccc21	2.67µM*	17.8µM*	x	x	x	u
Oc1ccc(N=Cc2ccc(-c3cccs3)s2)cc1	-3.4%	79.4µM*	25.0%	-7.8%	u	33.4%
O=C1NC2c3c(Cl)sc(Cl)c3C(=O)C2O1 (stereo not drawn)	15µM*	u	x	x	x	u
c1ccc(C(c2ccccc2)N2CCN(Cc3nc(-c4cnccn4)no3)CC2)cc1	1.8%	-6.0%	2.0%	-1.7%	-0.7%	2.3%
CC(C)c1cccc(C(C)C)c1NC(=O)CN(C)C1CCS(=O)(=O)C1 (stereo not drawn)	2.3%	-10.5%	x	-8.3%	-6.3%	0.4%
Cc1ccccc1NC1=C/C(=N\S(=O)(=O)c2ccc(C(=O)O)cc2)c2ccccc2C1=O	-27.7%	u	x	-44.0%	-2.4%	3.5%
CCc1ccc(Cn2ncc3c(C(=O)O)cc(C)nc32)cc1	26.7µM*	-9.6%	x	x	x	-10.2%
CCN(CC)S(=O)(=O)c1cccc(C(=O)NC(C(=O)Nc2nnc(C3CC3)s2)C(C)C)c1 (stereo not drawn)	26.7µM*	11.9%	6.1%	5.7%	-1.5%	3.7%
Oc1ccc(Nc2nc(-c3ccc4ccccc4c3)cs2)cc1	x	x	-12.3%	22.4%	-13.8%	x
S=c1ncc2[nH]c(=S)[nH]c2[nH]1	1.68µM*	31.6µM*	x	x	x	u
O=C(O)CN1C(=O)/C(=C\c2ccccc2OCc2ccc(F)cc2)SC1=S	26.7µM*	u	x	5.3%	-10.2%	35.4%
Cc1ccc(CNC(=O)c2cc(NS(=O)(=O)c3ccc(C)cc3)ccn2)cc1	x	6.5%	x	x	-2.2%	-6.3%
COc1ccc(S(=O)(=O)N2CC=C(C(=O)Nc3ccc(NC(C)=O)cc3)CC2)cc1	-14.7%	-17.6%	-0.1%	-3.6%	0.7%	-9.6%
O=C(NCCCN1CCOCC1)c1sc2cc([N+](=O)[O-])ccc2c1Cl	1.06µM*	u	-14.2%	5.8%	u	0.0%
COc1ccccc1OCCNc1nc2c(c(=O)n(C)c(=O)n2C)n1C	18.9µM*	u	11.6%	-0.6%	0.9%	-15.6%
O=C1Nc2cc(Cl)cnc2N2CCCC12 (stereo not drawn)	29.9µM*	u	2.5%	-6.5%	-5.3%	-2.2%
Cc1c(CC(=O)NCC(=O)O)c(=O)oc2cc3occ(-c4ccccc4)c3cc12	-14.3%	-8.4%	x	0.7%	-4.2%	3.98µM*
